Results taken from PubChem BioAssay (NCATS).
Inconclusive results are not listed. Calls of active or inactive are those of the source. Calls follow the shape of the dose curve; as a rule, active = well fitted inhibition curve with a large enough effect; inconclusive = small, poorly fitted or top-dose-only effect; inactive = flat fitted curve, though single readings scatter.

Legend:
Assay in all cases: qHTS profiling for inhibitors of Plasmodium falciparum proliferation (AID 504749); also: nearly all actives have a fitted effect of over 60% in size
Settings in all cases: P. falciparum in erythrocytes, SYBR Green DNA, 72 h; series mostly up to 28.7 µM
CP268 = test system: CP268
Summary of the method: (§1)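 P. falciparum-infected erythrocytes (0.3% parasitemia, 2.5% hematocrit final) were exposed to compounds for 72 h at 37 C in 5% CO2, then lysed with SYBR Green buffer overnight at room temperature; parasite DNA fluorescence was normalized to artemisinin and DMSO controls.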

CP269 = test system: CP269
Summary of the method: as §1

CP286 = test system: CP286
Summary of the method: as §1

CP291 = test system: CP291
Summary of the method: as §1

CP297 = test system: CP297
Summary of the method: as §1

CP305 = test system: CP305
Summary of the method: as §1

CP315 = test system: CP315
Summary of the method: as §1

CP325 = test system: CP325
Summary of the method: as §1

CP329 = test system: CP329
Summary of the method: as §1

CP335 = test system: CP335
Summary of the method: as §1

DFO2036 = test system: DFO2036
Summary of the method: as §1

DIV14 = test system: DIV14
Summary of the method: as §1

DIV17 = test system: DIV17
Summary of the method: as §1

DIV30 = test system: DIV30
Summary of the method: as §1

Dd2 = test system: Dd2
Summary of the method: as §1

ECU = test system: ECU
Summary of the method: as §1

FAB9 = test system: FAB9
Summary of the method: as §1

GB4 = test system: GB4
Summary of the method: as §1

HB3 = test system: HB3
Summary of the method: as §1

ICS = test system: ICS
Summary of the method: as §1

Measured: Potency

Cc1ncc(COP(=O)(O)O)c(C=O)c1O
inactive: all assays above

O=C(O)[C@@H]1CSCN1
inactive: all assays above

O=C1NC(=O)[C@@]2(CCOc3ccc(F)cc32)N1
inactive: all assays above

Nc1ccc(S(=O)(=O)Nc2nccs2)cc1
inactive: all assays above

CCn1cc(C(=O)O)c(=O)c2cnc(N3CCNCC3)nc21
not listed: ICS
inactive: all other assays above

CC[C@@]1(c2ccccc2)NC(=O)N(C)C1=O
inactive: all assays above

CCCCOC(=O)c1ccc(O)cc1
not listed: ICS
inactive: all other assays above

O=C(O)COc1nn(Cc2ccccc2)c2ccccc12
inactive: all assays above

Nc1nc2c(ncn2CCC(CO)CO)c(=O)[nH]1
inactive: all assays above

N[C@@H](CSCCCO)C(=O)O
inactive: all assays above

O=C(O)c1ccccc1-c1ccc(C(F)(F)F)cc1
inactive: all assays above

COc1ccc2c(c1)C(=O)N(CCc1ccc(S(=O)(=O)NC(=O)NC3CCCCC3)cc1)C(=O)C2(C)C
inactive: all assays above

NCCNCCNCCNCCN
inactive: all assays above

CCCCCCCCCCCCCCCC(=O)NCCO
inactive: all assays above

O=S(=O)(O)c1cc(I)c(O)c2ncccc12
not listed: ICS
inactive: all other assays above

CCN(CC)CCSC(=O)C(c1ccccc1)c1ccccc1
inactive: all assays above

COc1cc(C(=O)N2CCOCC2)cc(OC)c1OC
inactive: all assays above

NC(CSCC(=O)O)C(=O)O (centres undefined)
inactive: all assays above

CC12CCC(CC1)C(C)(C)O2
inactive: all assays above

Oc1cccc(O)c1
inactive: all assays above

[O-][n+]1cccc(CO)c1
inactive: all assays above

OCC(O)CN1CCN(c2ccccc2)CC1 (centres undefined)
inactive: all assays above

C=Cc1c(C)c2cc3[nH]c(cc4nc(cc5nc(cc1[nH]2)C(C)=C5CCC(=O)O)C(CCC(=O)O)=C4C)c(C)c3C=C
inactive: all assays above

Cc1c(Cl)cccc1Nc1ccccc1C(=O)O
not listed: HB3 | ICS
inactive: all other assays above

CC1=C(CC(=O)O)c2cc(F)ccc2/C1=C\c1ccc(S(C)=O)cc1 (centres undefined)
not listed: ICS
inactive: all other assays above

O=Cc1ccccc1C=O
inactive: all assays above

C[C@@H]1CN(c2c(F)c(F)c3c(=O)c(C(=O)O)cn(C4CC4)c3c2F)C[C@H](C)N1
inactive: all assays above

C[C@H](N)[C@H](O)c1cccc(O)c1
inactive: all assays above

CC1(C)[C@@H]2CC[C@@]1(C)C(=O)C2
inactive: all assays above

NC(=O)NC(=O)Cc1ccccc1
inactive: all assays above
